# Sfp PPTase inh – blocks B. subtilis Sfp PPTase activity. Biochemical Sfp PPTase activity, qHTS. Q9F4F7. hit rate 3.5% among 310,000. AID 1490. Potency, µM, for the others: largest response in the series, negative = inhibition, hits mostly inhibitors;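 note: the enzyme is Sfp with the accession as filed and its product quenches rhodamine fluorescence; potency is the fitted concentration of half-maximal effect; 0% = enzyme reaction without inhibitor and -100% = no enzyme wells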
#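 Compounds were incubated with enzyme (final 15 nM) for 15 min at room temperature before substrate addition started the reaction. Fluorescence at 525 nm excitation, 598 nm emission was recorded immediately and after 30 minutes.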
# G9a inh – blocks human histone lysine methyltransferase G9a; Potency, µM (doses to about 102 µM), for the others: top-dose activity, negative = inhibition, usual class: inhibitors; hit rate 8.8% among 350,000; AID 504332; G9a H3K9 monomethylation, AlphaScreen, 2 h; Q96KQ7; note: potency is the fitted concentration of half-maximal effect; nearly all actives have a fitted effect of over 75% in size
#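 Readings reflect AlphaScreen signal from monomethyl-H3K9 antibody detection. HMT at 20 nM; substrate b-H3K9 500 nM; cofactor SAM 20 uM; 2 h RT reaction; compounds tested as titrations in qHTS with 15 min preincubation.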
# CCT chaperon mod – changes cytosolic chaperonin activity | purified chaperonin ATPase assay, HTRF ADP detection, 30 min | activity change, % (test concentration not listed), hits read low | hit rate 0.3% among 360,000 | AID 651819; in the data active = activity change below about -30%
#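 ATPase activity: ADP formed was measured by HTRF Transcreener (665/615 nm ratio) after 30 min at 37 deg C with 10 uM ATP. Compounds screened at one 76 uM concentration against 40 or 20 nM TRiC in Tris pH 7.4/KCl/MgCl2/DTT buffer.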
# MmCpn inh – M. maripaludis TRiC chaperonin inhibition; Potency, µM (doses to about 76.9 µM), for the others: at the highest dose activity, negative = inhibition, actives largely listed as inhibitors; hit rate 0.031% among 330,000; AID 504842; purified Mm-Cpn ATPase, ADP Transcreener TR-FRET; note: potency is the fitted concentration of half-maximal effect; nearly all actives have a fitted effect of over 80% in size
#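 Purified archaeal chaperonin (25 nM final) was preincubated with compound for 10 min at 37°C, then ATP (10 uM final) was added for 30 min at 37°C in Tris pH 7.4/KCl/MgCl2/DTT buffer. ADP was quantified by HTRF Transcreener TR-FRET.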
# PLK1 PBD inh – inhibitors of human PLK1 polo-box domain binding | P53350 | Plk1 PBD binding of FITC phosphopeptide, fluorescence polarization | Potency, µM, for inactives: max response, negative = inhibition, actives largely listed as inhibitors | hit rate 2.8% among 360,000; note: potency is the fitted concentration of half-maximal effect; series mostly up to about 57 µM; nearly all actives have a fitted effect of over 65% in size
# Target sequence (P53350 whole entry, looked up, the tested form may be a part): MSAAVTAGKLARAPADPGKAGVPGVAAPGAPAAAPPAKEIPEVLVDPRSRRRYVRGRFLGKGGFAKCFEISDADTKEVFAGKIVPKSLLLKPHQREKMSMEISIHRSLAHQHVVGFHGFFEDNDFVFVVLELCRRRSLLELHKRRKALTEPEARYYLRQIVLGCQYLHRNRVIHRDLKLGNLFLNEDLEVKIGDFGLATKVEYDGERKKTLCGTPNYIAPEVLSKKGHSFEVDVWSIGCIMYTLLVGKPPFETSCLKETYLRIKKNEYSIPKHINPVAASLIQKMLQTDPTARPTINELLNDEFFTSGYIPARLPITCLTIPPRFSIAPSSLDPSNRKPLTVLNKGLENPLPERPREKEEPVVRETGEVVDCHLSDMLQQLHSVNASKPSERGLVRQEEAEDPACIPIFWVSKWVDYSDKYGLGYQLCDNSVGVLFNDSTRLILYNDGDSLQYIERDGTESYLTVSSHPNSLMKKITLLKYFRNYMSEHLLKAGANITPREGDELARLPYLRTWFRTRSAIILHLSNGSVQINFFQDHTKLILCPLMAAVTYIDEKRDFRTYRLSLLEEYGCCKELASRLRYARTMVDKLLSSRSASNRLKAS
# VDR inhibitor – inhibitors of human vitamin D receptor. VDR-SRC2-3 peptide fluorescence polarization, 2 h. Potency, µM, inactives show max response, negative = inhibition, hits mostly inhibitors. P11473. AID 504847. hit rate 0.93% among 400,000; note: potency is the fitted concentration of half-maximal effect
#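 Two reagent solutions held at 4 deg C in the dark were dispensed, compounds pinned at 23 nl, and the mixture incubated 2 h at room temperature. Read-out: fluorescence polarization of VDR–SRC2-3 peptide binding.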
# Starred values were filed as active, the others as inactive; ? = inconclusive; · = no result shown; ! = not confirmed by another sample; [ ] = remark or other dose. This is a sample that favours compounds with a hit; in the whole collection about 10% have one here. Unless noted, calls come from the whole dose curve; as a rule, active = well fitted curve in the direction sought with a large enough effect; inconclusive = small, poorly fitted or top-dose-only effect, or another doubt; inactive = no such curve, though single readings can be large; an effect the other way counts as inactive or inconclusive. Unless noted, % is set by controls: 0 for no effect and ±100 for the full control effect.
SMILES,Sfp PPTase inh,G9a inh,CCT chaperon mod,MmCpn inh,PLK1 PBD inh,VDR inhibitor
COC(=O)[C@@H]1OC(c2ccccc2)O[C@H]1C(=O)OC,2%,·,·,·,·,6%
CCOC(=O)N1CCN(C(=O)c2ccc(CS(=O)(=O)c3ccc(OC)cc3)o2)CC1,6%,?,1,-4%,27µM*,?
NC(=O)SCC(=O)Nc1ccccc1C(=O)O,18µM*,50µM*,-2,2%,-13%,79µM*
CCc1ccc(-n2nc(CO)c(C(=O)NCc3ccccn3)n2)cc1,·,?,·,·,·,3%
Cc1ccc(C2c3c(oc4cc(C)c(C)cc4c3=O)C(=O)N2CCCN2CCOCC2)cc1 (stereo not given),-14%,40µM*,1,0%,-22%,-7%
CC1=C(C(=O)Nc2ccccc2)C(c2cccs2)n2nc(SCc3ccccc3)nc2N1 (stereo not given),·,3%[59 µM],·,·,·,-16%
Nc1c2ccccc2nc2ccccc12,1%,?,3,-3%,-3%,2%
CC1=NN(c2ccccc2)C(=O)/C1=C\c1ccc(Br)s1,-5%,8.9µM*,1,-5%,4.7µM*,-25%
COc1ccc(C(=O)NC(=S)Nc2ccc([N+](=O)[O-])cc2C)cc1OC,56µM*,-45%[59 µM],-3,2%,-8%,-4%
Cc1c(NC(=O)Cc2ccc(F)cc2)cccc1-c1nc2cccnc2s1,·,?,·,·,·,18%
CCOc1ccc(-c2nnc(SCC(=O)NCCC(C)C)nc2-c2ccc(OCC)c(OC)c2)cc1OC,·,?,·,·,·,4%
COc1cc(/C=C2\SC(=S)N(NC(=O)c3cccc(O)c3)C2=O)ccc1O,-13%,35µM*,2,-7%,26%,3%
CN(C)S(=O)(=O)c1cccc(COc2cccnc2[N+](=O)[O-])c1,6%,0%,0,-1%,30µM*,?
COc1ccc(NS(=O)(=O)c2ccc(N3CCCC3)c(NC(=S)Nc3cccc(S(=O)(=O)N(C)C)c3)c2)cc1,4µM*,1.6µM*,·,?,·,·
CC(=O)CCc1oc2ccc(C)cc2c1-c1ccccc1,-9%,326%,-3,2%,-4%,1%
COc1cc(NC(=O)c2ccc(COCC(F)(F)F)cc2)cc(OC)c1OC,11%,26%,2,2%,4.7µM*,-17%
Cc1cccc(N2CCN(C(=O)c3ccc4nccnc4c3)CC2C)c1 (stereo not given),·,·,-1,1%,3%,-7%
CCCOc1ccc(/C(O)=C2\C(=O)C(=O)N(CCCN(C)C)C23C(=O)N(C)c2ccccc23)cc1 (stereo not given),-25%,45µM*,·,-1%,·,·
CC1(C)CC(=O)C2=C(C1)O[C@@]1(CCCCN3C(=O)c4ccccc4C3=O)Cc3ccccc3C2O1,3%,·,·,0%[15.4 µM],·,·
COCCCNC(=O)Cn1cnc2sc(C)c(S(=O)(=O)N3CCC(C)CC3)c2c1=O,·,3%[59 µM],·,·,·,-5%
Cc1cc(NS(=O)(=O)c2ccccc2)c(C)c(Cl)c1O,-9%,28µM*,1,1%,0%,-6%
Fc1ccc(C(c2ccc(F)cc2)N2CCN(C/C=C/c3ccccc3)CC2)cc1,?,21µM*!,0,0%[15.4 µM],5%,0%
CCOC(=O)c1c(C)[nH]c(C(=O)CSc2ccccc2)c1C,-3%,-18%,-3,1%,-8%,14%
O=C(NCCCN1CCCC1=O)c1ccc2c(=O)n(-c3ccccc3F)c(=S)[nH]c2c1,?,25µM*,-5,1%,0%,1%
O=C(Cc1ccc(Cl)cc1)NNC(=S)NC(=O)c1cccnc1,-10%,·,-1,1%,-14%,-2%
SMILES,Sfp PPTase inh,G9a inh,CCT chaperon mod,MmCpn inh,PLK1 PBD inh,VDR inhibitor
COc1cccc(N2C(=O)CSC23C(=O)N(Cc2ccccc2)c2ccccc23)c1 (stereo not given),·,?,·,·,·,15%
O=C(Cc1cccs1)Nc1ccc(-c2nnn(CC(=O)N3CCOCC3)n2)cc1,-11%,50µM*,-2,-2%,-5%,-3%
COc1ccc(C(=O)n2nc(-c3ccccc3)nc2N)cc1OC,79µM*,-50%[59 µM],-1,1%,-9%,3%
CC(=O)c1ccc(OC2C=CC(C#Cc3ccc(Br)cc3)OC2CO)cc1 (stereo not given),5%,·,·,·,·,·
N#C/C(=N\Nc1ccccc1Cl)C(=O)c1ccccc1,12%,?,-1,1%,?,-3%
Cc1ccc(NC(=O)CSc2nc(=O)n(CCN3CCOCC3)c3c2CCC3)cc1Cl,·,-5%[59 µM],·,·,·,-4%
CN(C)CCOc1cccc(Cl)c1,10%,8.9µM*,-1,1%,-10%,-1%
CCc1ccc(NC(=O)C2CCCN(S(=O)(=O)c3cccc4nsnc34)C2)cc1 (stereo not given),·,3%[59 µM],·,·,·,-20%
CC1(C)CCC[C@@](C)([C@H]2CC[C@]3(C)[C@@H]2[C@H](O)C[C@@H]2[C@@]4(C)CC[C@H](O)C(C)(C)[C@@H]4CC[C@]23C)O1,9%,·,·,·,·,9%
CC(=O)c1ccc(NC(=O)C(C)N2CCN(C/C=C/c3ccccc3)CC2)cc1 (stereo not given),8%,-9%,-1,0%,-12%,-16%
CC1(C)Cc2c(C#N)c(NC3CCCCC3)nc(-c3ccco3)c2CO1,3.5µM*,11µM*,·,-4%,·,·
COc1ccc(CNC(=O)CNS(=O)(=O)c2cccc(C#N)c2)cc1OC,-1%,50µM*,-1,1%,?,0%
Cc1cnc(CNc2cc(-c3ccc(N(C)C)cc3)ncn2)cn1,2%,-23%[0.501 µM],·,·,·,?
N#CC1=C(N)SC(N)=C(C#N)C1C1CC=CCC1 (stereo not given),20µM*,?,-2,1%,-19%,8%
COc1ccc(NC(=S)NC(=NS(=O)(=O)c2ccc(Cl)cc2)c2ccccc2)cc1,·,·,-1,1%,12µM*,-19%
Cn1c(SCc2ccc(C#N)cc2Cl)nc2ccccc21,-4%,0%[59 µM],-36*,-3%,-3%,-23%
COc1cc2c(cc1OC)CN(C(=O)c1ccc(OC)c([N+](=O)[O-])c1)CC2,19%,?,2,2%,1%,11%
CC(C)[C@@H]1NC(=O)[C@H](CCCCN)NC(=O)[C@@H](Cc2c[nH]c3ccccc23)NC(=O)[C@H](Cc2ccc(O)cc2)NC(=O)[C@@H](NC(=O)[C@H](N)Cc2ccccc2)CSSC[C@@H](C(=O)N[C@@H](Cc2c[nH]c3ccccc23)C(N)=O)NC1=O,26%,·,·,·,·,1%
COc1cc(CN2CCN(Cc3ccccc3C(F)(F)F)CC2)cc(OC)c1OC,-30%,-18%[2.33 µM],-1,-1%,6%,-13%
Cc1cc(C)c(C)c(C(=O)CSc2nnc(-c3ccc4[nH]c(C)c(C)c4c3)o2)c1C,0%,25µM*,1,0%,-3%,3%
COCC(C)n1c(C)cc(C(=O)CSc2nnc(N)s2)c1C (stereo not given),8%,6.3µM*,-2,1%,-13%,-18%
Cc1cccc(C)c1OCc1nc2ccccc2[nH]1,-1%,?,1,-3%,-3%,0%
N#C/C(=N\Nc1cccc(Cl)c1)C(=O)c1ccccc1,12%,25µM*,-3,1%,?,-16%

# Bioassay records: PubChem BioAssay, National Center for Advancing Translational Sciences (NCATS)
